From the supplement of paper PMC4723716
± gives the uncertainty stated by the source. In all, about 9,900 compounds were measured (“viability index relative to DMSO control”: median about 1, lowest 2% from about 0.85 on). What follows is part of a selection rich in the lowest values, with near analogues and random picks from the rest.

Test system: Plasmodium falciparum NF54 stage V gametocytes
Experiment: viability index relative to DMSO control (fraction); higher = less gametocyte killing
Details: 2.5 µM, incubation time: 72 h
Summary of the method: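 P. falciparum NF54 stage V gametocytes in serum-free screening medium (0.75% gametocytemia, 1.25% hematocrit, 10 µl) were incubated with compound at 2.5 µM in 1,536-well plates for 72 hr at 37°C under low oxygen. Then 3 µl of 2.5 µM MitoTracker Red CMXRos plus 0.13% saponin was added for one to two hours. One field per well was imaged, 20–70 µm2 red particles were counted, and the viability index was the count divided by the plate mean of DMSO wells.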

[1] = library set: Broad Institute DOS
[2] = library set: Broad Institute Blood Stage

Compound	viability index [1]	viability index [2]
C[C@@H]1C/C=C/C[C@@H](c2ccccc2)NC(=O)[C@H](C)N(C)C(=O)c2ccccc2O1.C[C@@H]1C/C=C\C[C@@H](c2ccccc2)NC(=O)[C@H](C)N(C)C(=O)c2ccccc2O1	1 ± 0.069	
COCC#Cc1ccc([C@@H]2[C@@H](CO)N3CCCCN(C(=O)NC4CCCC4)C[C@@H]23)cc1	1.01 ± 0.02	
C[C@@H]1CN([C@@H](C)CO)C(=O)c2cc(C#Cc3ccccc3)cnc2O[C@H]1CN(C)C(=O)c1ccccc1	1 ± 0.091	
CCS(=O)(=O)N1CC[C@@]2(CC1)CN([C@H](CO)c1[nH]c3cc(OC)ccc3c21)S(=O)(=O)c1ccc(C)cc1	1 ± 0.046	
C[C@H](CO)N1C[C@H](C)[C@@H](CN(C)Cc2ccc(Oc3ccccc3)cc2)Oc2c(NC(=O)CCC(F)(F)F)cccc2C1=O	0.888 ± 0.11	
CO[C@H](CN(C)C(=O)c1cnccn1)[C@H](C)CN([C@H](C)CO)S(=O)(=O)c1ccccc1	0.948 ± 0.067	
N#Cc1ccc(-c2ccc([C@H]3[C@@H](CO)N4C(=O)CNC[C@@H]34)cc2)cc1	0.965 ± 0.1	
CCS(=O)(=O)N1C[C@@]2(C1)CN(CC1CCOCC1)[C@H](CO)c1c2c2ccc(OC)cc2n1C	0.985 ± 0.037	
CC(C)(C)S(=O)N1Cc2cc(C(=O)NCc3ccc(Oc4ccccc4)cc3)nc(-c3cccc(-c4cccc(F)c4)c3)c2[C@@H]1CCO (stereo partly drawn)	1.02 ± 0.034	
C[C@@H]1CN([C@@H](C)CO)C(=O)c2cc(NC(=O)Nc3ccccc3)ccc2O[C@@H](C)CCCCO[C@H]1CN(C)C(=O)Nc1ccccc1	1.11 ± 0.13	
COc1ccccc1-c1ccc2c(c1)[C@H]1[C@H](CCN1S(=O)(=O)c1ccc(C)cc1)[C@@H](CO)N2	0.811 ± 0.098	
C[C@H]1CN([C@@H](C)CO)C(=O)c2cccc(NC(=O)c3cnccn3)c2O[C@H]1CN(C)C(=O)NC1CCCCC1	1.01 ± 0.033	
C[C@H](CO)N1C[C@H](C)[C@@H](CN(C)C(=O)C2CCCCC2)Oc2ncc(/C=C/c3ccccc3)cc2C1=O		0.735 ± 0.028
C[C@H](CO)N1C[C@H](C)[C@@H](CN(C)CC2CC2)OCCCC[C@H](C)Oc2ccc(NC(=O)c3ccccc3)cc2C1=O	1.07 ± 0.02	
C[C@H](CO)N1C[C@H](C)[C@H](CN(C)C(=O)Nc2cccc(C(F)(F)F)c2)OCc2cn(nn2)CCCC1=O	1.01 ± 0.036	
Cc1noc(C)c1NC(=O)N[C@@H]1C=C[C@@H](CC(=O)Nc2ccc(-c3ccccc3)cc2)O[C@@H]1CO	0.979 ± 0.1	
COc1ccc2c3c([C@@H](CO)N(C[C@]33CCN(CC4CCCC4)CC3)C(=O)C3CCC3)n(C)c2c1	1.1 ± 0.042	
C[C@@H]1CCCCO[C@@H](CN(C)S(=O)(=O)c2ccc(F)cc2)[C@H](C)CN([C@@H](C)CO)C(=O)c2cc(N(C)C)ccc2O1	1.05 ± 0.092	

Compound	viability index [1]	viability index [2]
C[C@H]1CN([C@@H](C)CO)C(=O)c2c(c3ccccc3n2C)-c2ccccc2CO[C@@H]1CN(C)C(=O)NC1CCCCC1	1.04 ± 0.11	
O=C(C[C@H]1C=C[C@@H](NC(=O)c2ccncc2)[C@H](CO)O1)NCC1CC1	1.029 ± 0.0019	
O=C(c1ccc(F)cc1)N1CC(=O)N2[C@H](C1)[C@@H](c1ccc(-c3cccnc3)cc1)[C@@H]2CO		0.733 ± 0.11
COc1ccc(S(=O)(=O)Nc2ccc3c(c2)CC(=O)N([C@H](C)CO)C[C@H](C)[C@@H](CN(C)Cc2ccc(C(=O)Nc4ccccc4N)cc2)O3)cc1	1 ± 0.027	
COc1ccccc1CN1C[C@@H](C)[C@H](OC)CN(C)C(=O)c2ccc(NC(=O)Nc3ccccc3OC)cc2OC[C@H]1C		0.855 ± 0.025
C[C@@H]1CN([C@H](C)CO)C(=O)Cc2cc(NC(=O)Nc3ccc(F)cc3)ccc2O[C@H]1CN(C)S(C)(=O)=O	0.939 ± 0.16	
CNC[C@H]1OCCCC[C@@H](C)Oc2ccc(NC(=O)Nc3ccc(OC)cc3)cc2C(=O)N([C@@H](C)CO)C[C@@H]1C	0.965 ± 0.12	
CC(C)NC(=O)Nc1cccc2c1O[C@@H](CN(C)C(=O)Nc1ccccc1)[C@@H](C)CN([C@H](C)CO)C2=O	1.1 ± 0.11	
CO[C@@H]1CN(C)C(=O)c2ccc(NC(=O)NC(C)C)cc2OC[C@@H](C)N(Cc2ccc(-c3ccccn3)cc2)C[C@H]1C	1.03 ± 0.023	
O=C(C[C@H]1C[C@H]2c3cc(NS(=O)(=O)c4ccc(F)cc4)ccc3O[C@H]2[C@H](CO)O1)N1CCc2ccccc2C1	0.861 ± 0.059	
COc1ccc2c3c([C@@H](CO)N(C[C@]33CN(C3)C(=O)c3ccccc3F)C(=O)Nc3ccccc3F)n(C)c2c1	0.97 ± 0.053	
C[C@@H]1CN([C@H](C)CO)C(=O)CCCn2cc(nn2)CO[C@H]1CN(C)C(=O)Nc1cccc2ccccc12	0.99 ± 0.023	
CO[C@@H]1CN(C)C(=O)c2ccc(NS(C)(=O)=O)cc2OC[C@@H](C)N(C(=O)CN(C)C)C[C@H]1C	0.977 ± 0.055	
O=C(C[C@@H]1C=C[C@@H](NC(=O)C2CCC2)[C@@H](CO)O1)NC1CCCCC1	1.16 ± 0.096	
O=C(N[C@@H]1C=C[C@@H](CC(=O)N2CCN(c3ccccc3)CC2)O[C@@H]1CO)c1ccccc1	1.11 ± 0.12	
CO[C@H]1CN(C)C(=O)c2cc(NC(=O)Nc3cccc(Cl)c3)ccc2OC[C@H](C)N(C(=O)Nc2c(C)noc2C)C[C@H]1C	0.7814 ± 0.0047	
COc1ccc2c3c([nH]c2c1)[C@@H](CO)N(Cc1ccccc1)C[C@]31CCN(Cc2cncnc2)CC1	0.849 ± 0.064	
COc1ccc(-c2ccc3c(c2)[C@@H]2[C@@H](CCN2C(=O)c2cccc(F)c2)[C@@H](CO)N3)cc1	0.996 ± 0.08	
